# The list is not random: actives were taken first. Their share in the collection is about 3.6%.
# mHTT CaM bind = mHTT-calmodulin interaction abrogation | P42858 | AlphaScreen His-mHTT/GST-CaM binding, luminescence | inhibition, % at 15 µM | 3.6% of 190,000 active | AID 1671202;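 also: 0% = both proteins with DMSO and 100% = one protein alone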
# Pf apPOL inh = Pf-apPOL DNA polymerase inhibition. Recombinant Pf-apPOL, molecular beacon fluorescence, 1.5 h. inhibition, % at 10 µM. 0.25% of 210,000 active
# An asterisk follows results filed as active; i = inactive; x = not tested or not shown; ! = a repeat was not active. Rule as the data show it: active = inhibition above about 50%; inactive = the rest.
SMILES,mHTT CaM bind,Pf apPOL inh
COc1ccc(C(=O)N2CCCC3(C2)Nc2ccccc2NC3=NC(C)(C)C)c(OC)c1 (configuration not stated),40.6,7.5
CC(=O)Nc1ccc(N=Cc2ccccc2O)cc1,4.0,-0.2
C=CCOc1nc2c(c(=O)n(C)c(=O)n2C)n1C,100.2*!,-2.3
COc1ccccc1CN1CCC(C(=O)NCCc2ccccc2)CC1,-7.7,-4.5
Oc1ccccc1C1=NNC(c2ccc(Br)cc2)C1 (configuration not stated),57.0*,-3.0
O=C(NN1CCOCC1)c1cccc(Br)c1,3.0,-7.6
O=C(NCc1ccc(F)cc1Cl)C1c2ccccc2CCN1C(=O)C1CC1 (configuration not stated),-1.3,-2.0
COc1ccc(CN2C(=O)Cn3cccc3C2C(=O)NC2CCCCCCC2)cc1 (configuration not stated),3.0,-5.8
COc1ccc(NCc2ccccc2[N+](=O)[O-])cc1OC,64.4*,3.7
O=C(N=S1CCC2(C1)OCCO2)c1cc(C(F)(F)F)cc(C(F)(F)F)c1 (configuration not stated),x,75.0*
O=C(c1ccc(Cn2c(=O)[nH]c3ccccc3c2=O)cc1)N1CCc2ccccc2C1,59.8*,-6.4
COc1ccc(OCC2c3cc(OC)c(OC)cc3CCN2C(=O)c2c(F)cccc2F)cc1 (configuration not stated),30.0,82.1*
O=C(Nc1nnc2ccccn12)c1cccc(C(F)(F)F)c1,40.1,-21.6
COCCNC(=O)N1CCC2(CC1)Nc1cc(F)ccc1-n1cccc12,36.1,5.7
COc1ccc(C2CC(c3cccc(Br)c3)Nc3ncnn32)cc1OC (configuration not stated),39.0,1.2
N/C(=N\OC(=O)c1ccc2c(c1)OCO2)c1ccccn1,i,-10.7
O=C(O)c1ccc(O)c(C=Nc2ccc(Br)cc2)c1,85.0*,0.1
CC1CC(=O)Nc2c1c(NC(=O)c1ccc(S(=O)(=O)N3CCOCC3)cc1)nn2C (configuration not stated),100.1*,-6.1
O=C1CN(C(=O)c2ccc(Cl)cc2)C(c2ccc(F)cc2)c2cc(Br)ccc2N1 (configuration not stated),56.0*,-10.0
CCOc1ccc(/C=C2\SC(N3CCN(Cc4ccccc4)CC3)=NC2=O)cc1,46.0,2.1
Cc1cccc(-n2c(CN3CCN(C(=O)NCC4CCCO4)CC3)nc3cccnc32)c1 (configuration not stated),4.1,4.4
O=C(NCCC(c1ccccc1)c1ccccc1)C(=O)NCc1cccs1,-5.4,-1.3
O=C1Nc2ccc(Br)cc2/C1=C/c1ccccc1Cl,11.0,-1.7
C(=Nc1cc(-c2ccccc2)nn1-c1ccccc1)c1cccnc1,50.0*,-0.1
CCOc1ccc(NC(=O)C(Cc2ccccc2)N2C(=O)c3ccccc3C2=O)cc1 (configuration not stated),8.0,-2.5
SMILES,mHTT CaM bind,Pf apPOL inh
O=C(Nc1cccc(F)c1)c1cnc(-c2ccc(F)cc2)nc1-c1ccncc1,2.8,64.2*
O=C(O)c1ccc(NC(CSCc2ccc(F)cc2)C(=O)O)c([N+](=O)[O-])c1 (configuration not stated),-1.0,1.6
Cc1ccc(F)cc1S(=O)(=O)N1CCCC(C)(C(=O)NCc2ccc(F)cc2)C1 (configuration not stated),7.9,-6.2
CCCN(C)C(=O)c1cn2ccnc(-c3ccc(F)cc3)c2n1,6.8,-0.1
O=C(c1cc(-c2ccc(F)cc2)n[nH]1)N1CCN(c2ccc(-c3ccccn3)nn2)CC1,100.1*,1.4
N#C/C(=C\c1ccc([N+](=O)[O-])cc1)c1nc(C2CC2)cs1,3.7,55.4*
CCN1c2ccccc2C(=O)NC12CCN(C(=O)c1cccc(OC)c1)CC2,-0.5,-0.6
CC(C)C(=O)N1CCCC(COc2cccc(C(=O)NC3CC3)c2)C1 (configuration not stated),-4.1,-5.3
CCCC(=O)NC(c1cccc(F)c1)c1ccc2cccnc2c1O (configuration not stated),100.0*,2.2
Fc1ccc(C2Oc3ccccc3C3=C2C(c2ccc(F)cc2)n2ncnc2N3)cc1 (configuration not stated),6.0,-6.0
COc1cc(C=C2Oc3c(ccc4c3CN(CCN3CCOCC3)CO4)C2=O)cc(OC)c1OC,88.6*,-36.4
CCN1CCN(c2ccc(NC(=O)c3cccc(Cl)c3)cn2)C1=O,-8.0,3.9
CCCn1ccc2sc(C)c(C(=O)N3CCN(c4ccc(F)cc4)CC3)c2c1=O,60.4*,1.4
N#C/C(=C\c1cn(Cc2ccccc2Cl)c2ccccc12)c1nn(CCO)c(N)c1C#N,38.7,-0.9
CC(C)C(=O)Nc1cccn2nc(C3CCC3)nc12,-4.9,0.9
COc1ccc(NC(=O)C2CC(=O)N(c3ccccc3)C2)cc1 (configuration not stated),0.1,2.5
CC(=O)N1c2ccccc2NC2=C(C(=O)CC(C)(C)C2)C1c1ccc([N+](=O)[O-])o1 (configuration not stated),1.6,1.1
Clc1ccc(-c2cnc3n2CCC3)cc1Cl,89.0*,-4.9
CC(C)Oc1ccc(Br)cc1/C=C(\C#N)c1nn(CCO)c(N)c1C#N,53.6*,-3.8
COc1ccc(N2CC(c3nnc(NC(=O)c4ccc(C(C)(C)C)cc4)o3)CC2=O)cc1 (configuration not stated),8.5,-3.3
O=C(Nc1c(Cl)cccc1Cl)C1(c2ccccc2)CCOCC1,2.0,85.8*
CCOC(=O)CNC(=O)N1CCCC1c1ccc(C)cc1 (configuration not stated),-8.3,-0.7
COc1ccc(C2C3=C(CCCC3=O)Nc3nc(-c4cccc(C)c4)nn32)cc1OC (configuration not stated),85.5*,-1.8
Cc1ccc2nc(NC(=O)CSc3nn4c(=O)c(C)nnc4s3)sc2c1,-9.8,-7.4
Cc1nnc(-c2ccccn2)[nH]c1=O,x,-136.9
SMILES,mHTT CaM bind,Pf apPOL inh
Cc1ccc(C)c(S(=O)(=O)N=C2C=C(Br)C(=O)c3ccccc32)c1,46.0,-6.7
O=[N+]([O-])c1cc(S(=O)(=O)C(F)(F)F)ccc1Cl,3.0,-8.5
Nc1nnc(C2CCCCC2)s1,-7.8,1.4
COc1cc(/C=C2/C(=O)N(c3ccc(C(=O)O)cc3)N=C2C)cc(OC)c1OC,1.0,-0.2
COc1ccc(OC)c(Nc2ncc3c(n2)CCN(Cc2ccccc2OC)C3)c1,59.4*,-2.5
COc1cc([N+](=O)[O-])ccc1O,-4.8,x
O=C(Nc1ccc(F)c(F)c1)C(NS(=O)(=O)c1cccs1)c1ccccc1 (configuration not stated),-2.0,-0.7
CCCC(=O)NC(c1ccc(OC)c(OC)c1)c1cc(Cl)c2cccnc2c1O (configuration not stated),25.0,-49.7
COc1ccc(-c2nc3n(n2)C(c2ccccc2)C2=C(CCCC2=O)N3)cc1OC (configuration not stated),59.9*,-0.5
N#Cc1cnc2ccccc2c1N1CCC(C(=O)Nc2cc(F)cc(F)c2)CC1,-11.2,1.2
CCOc1ccccc1C(=O)N1CC(=O)Nc2ccc(C)cc2C1c1ccc(F)cc1 (configuration not stated),18.0,-1.9
COc1ccccc1C1C2=C(CCCC2=O)Nc2nc(-c3cccc(C)c3)nn21 (configuration not stated),6.3,-2.0
CC1=NN(c2ccccc2)C(=O)/C1=C/c1ccc(Oc2ccc([N+](=O)[O-])cc2[N+](=O)[O-])cc1,52.0*,0.5

# From PubChem
